Consider 27 compounds from PubChem BioAssay (NCATS).

SMILES strings stand for the structures. Values joined by “and” are separate entries in the source; they are usually repeats but may differ in a detail not shown here. Identical values can stand only once. Inconclusive results are not listed. Entries that show only a call come without a potency. Active and inactive are the calls of the source. Unless noted, the call rests on the fitted dose curve; in most records, active means well fitted curve in the direction sought with a large enough effect; inconclusive means small, poorly fitted or top-dose-only effect, or another doubt; inactive means no such curve, though single readings can be large; an effect the other way counts as inactive or inconclusive.

A short description of assay [1]: qHTS assay for measurement of the activity of small molecule inhibitors on Zika virus induced Caspase-3 activity in human iPSC derived neural progenitor cells (hNPCs) (AID 1224857). Further: nearly all actives have a fitted effect of over 65% in size. In outline:
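Values are percent inhibition of virus-induced caspase-3/7 signal, scaled between uninfected cells and ZIKV-infected cells. Infection used 2 FFU/cell for 6 h after 1 h compound exposure.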
(In general: Quantitative high-throughput screening tests each substance at several concentrations.)

Assay [2] in a line: qHTS assay for measurement of the activity of small molecule inhibitors on Zika virus induced Caspase-3 activity in human astrocytoma cells (AID 1224859). In outline:
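Compound added 1 h pre-infection; ZIKV 2 FFU/cell on SNB-19 cells, 6 h, 37 C/5% CO2. Caspase-Glo 3/7 luminescence; values as % inhibition of ZIKV-induced caspase activity.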

Assay [3] in a line: qHTS assay to identify small molecule inhibitors of chordoma cells - UCH-2 (AID 1259356). Further: potency means the concentration at half of the fitted maximal effect.
Assay [4] can be described thus: qHTS profiling for inhibitors of Plasmodium falciparum (DD2) proliferation (AID 743323; call rule not given here). The note with it: lower = more inhibition; at 28.7 µM (top of the series) unless noted. In outline: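 1536-well qHTS; infected RBCs 0.3% parasitemia/2.5% Hct final; cpd 72 h 37 C 5% CO2; lysis buffer + SYBR Green I, o/n RT dark; FI 485/535; norm. to 0.29 uM artemisinin and DMSO, plate-stack corrected.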

A short description of assay [5]: qHTS profiling for inhibitors of Plasmodium falciparum (HB3) proliferation (AID 743324). The note with it: Plasmodium falciparum HB3 blood-stage proliferation; at 28.7 µM (top of the series) unless noted. The procedure, abridged: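 SYBR Green fluorescence (485 ex/535 em) of lysed cultures, incubated overnight at room temperature in the dark, quantifies parasite DNA. Infected erythrocytes at 0.3% parasitemia and 2.5% hematocrit were exposed 72 h; values normalized to DMSO and 0.29 uM artemisinin controls.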

Assay [6] can be described thus: qHTS profiling of the MIPE4 collection as inhibitors of Plasmodium falciparum (3D7) proliferation (AID 743344; call rule not given here). The note with it: P. falciparum 3D7 in erythrocytes, SYBR Green DNA fluorescence, 72 h; at 28.5 µM (top of the series) unless noted. In outline:
(§1)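 Parasite DNA was quantified by SYBR Green I fluorescence (ex 485, em 535 nm) after overnight lysis in saponin/Triton buffer at room temperature. Cultures at 0.3% parasitemia and 2.5% hematocrit were first exposed to compound for 72 h at 37 C; signals were normalised to artemisinin (0.29 uM) and vehicle wells.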

The nature of assay [7]: qHTS profiling of the MIPE4 collection as inhibitors of Plasmodium falciparum (DD2) proliferation (AID 743345; call rule not given here). The conditions noted are these: P. falciparum Dd2 in erythrocytes, SYBR Green DNA, 72 h; at 28.5 µM (top of the series) unless noted. The procedure, abridged: as §1
Assay [8] in a line: qHTS profiling of the MIPE4 collection as inhibitors of Plasmodium falciparum (DD2) proliferation (Rep 2) (AID 743346; call rule not given here). The note with it: P. falciparum Dd2 in erythrocytes, SYBR Green DNA, 72 h; at 28.5 µM (top of the series) unless noted. In outline: as §1
Assay [9] is described as follows: qHTS profiling of the MIPE4 collection as inhibitors of Plasmodium falciparum (HB3) proliferation (AID 743347; call rule not given here). The note with it: P. falciparum HB3 in erythrocytes, SYBR Green DNA, 72 h; at 28.5 µM (top of the series) unless noted. In outline:
as §1

For the compound `CCCC(=O)O[C@]1(C(=O)CO)CC[C@H]2[C@@H]3CCC4=CC(=O)CC[C@]4(C)[C@H]3[C@@H](O)C[C@@]21C`, the result in assay [1] and in assay [2] was inactive. Moreover, in assay [3], the Potency entry is “inactive”.

With `CN(C)C(=S)SC(=S)N(C)C`, the outcome in assay [1] and in [2] was inactive. The Potency entry in assay [3] was “inactive”.

`Oc1c(I)cc(I)c2cccnc12`: the call in assay [1] and in assay [2] was inactive. Also, the Potency result in assay [3] was “inactive”.

For the compound `CC(C)=CCC1C(=O)N(c2ccccc2)N(c2ccccc2)C1=O`, the result in [1] and in assay [2] was inactive. Also, the Potency entry in assay [3] was “inactive”.

Take `CC1(C)O[C@@H]2C[C@H]3[C@@H]4C[C@H](F)C5=CC(=O)CC[C@]5(C)[C@H]4[C@@H](O)C[C@]3(C)[C@]2(C(=O)CO)O1`: the result in assay [1] and in [2] was inactive. The Potency entry in [3] is “inactive”.

Take `COc1cc2c(cc1OC)[C@@H]1CC(=O)[C@@H](CC(C)C)CN1CC2`: the compound was called inactive in assay [1] and in [2]. The Potency entry in assay [3] is “inactive”.

As for `CC(=O)OCC(=O)[C@@]1(O)[C@H](C)C[C@H]2[C@@H]3CCC4=CC(=O)C=C[C@]4(C)[C@@]3(F)[C@@H](O)C[C@@]21C`, the compound was classed as inactive in assay [1] and in [2]. The Potency entry in [3] was “inactive”.

In the case of `O=c1ccc2ccccc2o1`, the outcome in assay [1] and in assay [2] was inactive. Further, in assay [3], the Potency entry is “inactive”.

Take `Cc1cc(=O)n(-c2ccccc2)n1C`: the call in [1] and in assay [2] was inactive. For the same compound, the Potency entry in assay [3] is “inactive”.

With `CC1(C)O[C@@H]2[C@@H](CO[C@@]3(COS(N)(=O)=O)OC(C)(C)O[C@@H]23)O1`, the call in assay [1] and in assay [2] was inactive. Besides, the Potency entry in assay [3] is “inactive”.

On to `CN(C)CCCOc1nn(Cc2ccccc2)c2ccccc12`, for which the call in assay [1] and in [2] was inactive. Besides, the Potency result in assay [3] is “inactive”.

In the case of `CCC(=O)c1c(O)cc(O)cc1O`, the compound was classed as inactive in assay [1] and in [2]. In [3], the Potency result was “inactive”.

Take `CN1CCN(C(c2ccccc2)c2ccccc2)CC1`: the result in assay [1] and in assay [2] was inactive. Moreover, the Potency entry in [3] was “inactive”.

On to `CCCCC(CC)CN=C(N)NC(N)=NCCCCCCN=C(N)NC(N)=NCC(CC)CCCC` (stereo unspecified), for which the result in assay [1] and in assay [2] was inactive. The Potency in [3] is 25.9 µM (active).

`COc1cccc2c1C(=O)c1c(O)c3c(c(O)c1C2=O)C[C@@](O)(C(=O)CO)C[C@@H]3O[C@H]1C[C@H](N)[C@H](O)[C@H](C)O1`: in assay [4], the activity, percent of control is -2.65%. Moreover, in assay [5], the remaining proliferation (% of control), lower = more inhibition was -0.62%. Besides, the call in [1] and in [2] was inactive. Besides, in [3], the Potency result is “inactive”.

With `Oc1c(I)cc(Cl)c2cccnc12`, the compound was called inactive in [1] and in assay [2]. Besides, the Potency result in assay [3] is “inactive”.

Turning to `CC(O)(P(=O)(O)O)P(=O)(O)O`, the call in assay [1] and in [2] was inactive. For the same compound, in [3], the Potency entry is “inactive”.

As for `O=C(O)CNC(=O)c1ccccc1`, the result in assay [1] and in [2] was inactive. Besides, in [3], the Potency entry is “inactive”.

With `C=C(CC)C(=O)c1ccc(OCC(=O)O)c(Cl)c1Cl`, the compound was classed as inactive in [1] and in assay [2]. Moreover, the Potency entry in [3] is “inactive”.

For the compound `O=C1c2ccccc2C(=O)C1c1ccccc1`, the compound was classed as inactive in [1] and in assay [2]. For the same compound, in assay [3], the Potency entry is “inactive”.

Regarding `CCOC(=O)OC(C)OC1=C(C(=O)Nc2ccccn2)N(C)S(=O)(=O)c2ccccc21` (stereo unspecified), the call in assay [1] and in [2] was inactive. For the same compound, the Potency entry in assay [3] is “inactive”.

Regarding `OC[C@H]1O[C@@H](n2cnc3c(=S)nc[nH]c32)[C@H](O)[C@@H]1O`, the compound was classed as inactive in [1] and in assay [2]. In addition, in assay [3], the Potency entry was “inactive”.

Regarding `CC(=O)Oc1ccc(C(c2ccc(OC(C)=O)cc2)c2ccccn2)cc1`, the compound was classed as inactive in assay [1] and in [2]. Moreover, the Potency result in assay [3] was “inactive”.

On to `CC(C)COC(=O)c1ccc(N)cc1`, for which the outcome in assay [1] and in [2] was inactive. In [3], the Potency entry was “inactive”.

For `COc1cc2c(cc1O)CC[C@@H]1[C@@H]2CC[C@]2(C)[C@@H](O)CC[C@@H]12`, the activity, percent of control in assay [4] was 93.6% and 83.5%. In addition, in [5], the remaining proliferation (% of control), lower = more inhibition was 93.9% and 38.4%. The compound also showed a parasite growth, % of DMSO control in assay [6] of 83.5%. In addition, the parasite growth remaining, % of DMSO control (lower = more inhibition) in [7] was 96.4%. Also, the parasite growth, % of control (lower = inhibition) in [8] turned out to be 130%. In addition, the growth, % of control in assay [9] was found to be 83.5%.

In the case of `Nc1ccn([C@@H]2O[C@H](CO)[C@@H](O)C2(F)F)c(=O)n1`, the activity, percent of control in assay [4] turned out to be 1.07% [at 57.5 µM]. In addition, the remaining proliferation (% of control), lower = more inhibition in assay [5] is 0.276% [at 57.5 µM].

For the compound `COc1ccc(CN2CCN(C(c3ccc(F)cc3)c3ccc(F)cc3)CC2)c(OC)c1OC`, in assay [6], the parasite growth, % of DMSO control came out at 4.59%. In [7], this compound showed a parasite growth remaining, % of DMSO control (lower = more inhibition) of 8.3%. Also, the parasite growth, % of control (lower = inhibition) in assay [8] was found to be 26.6%. The compound further gave a growth, % of control in assay [9] of 6.18%.
